From PubChem
A selection: hits, their analogues and other compounds. The true share with any hit is near 8.7%.
Sfp PPTase inh: Sfp phosphopantetheinyl transferase inhibition | Q9F4F7 | Biochemical Sfp PPTase activity, qHTS | Potency, µM, hits mostly inhibitors | actives 3.5% (n = 310,000) | AID 1490;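 note: the enzyme is Sfp with the accession as filed and its product quenches rhodamine fluorescence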
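With Hepes-Na pH 7.6 buffer containing 10 mM MgCl2, Sfp (15 nM) modified BHQ-2-YbbR (12.5 uM) using rhodamine-CoA (5 uM). Two reads 30 minutes apart at 525/598 nm yielded each well's rate.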
HP1b chromo inh: inhibitors of HP1-beta chromodomain binding to methylated histone tails; P83916; AlphaScreen HP1-beta / biotin-H3K9me3 peptide binding; Potency, µM (highest dose often 114 µM), actives largely listed as inhibitors; actives 0.56% (n = 390,000); AID 540317; note: nearly all actives have a fitted effect of over 70% in size
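AlphaScreen: HP1-beta (50 nM) preformed 30 min with biotin-H3(1-18)K9me3 peptide (50 nM) in PBS pH 7.4, 0.01% Tween-20. Compound added for 30 min at RT, then streptavidin donor/nickel chelate acceptor beads (10 ug/mL) for 30 min.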
JMJD2A Tudor inh: blocks the human JMJD2A Tudor domain | AID 504339 | actives 4.4% (n = 390,000) | AlphaScreen JMJD2A-Tudor / H3K4me3 peptide binding | Potency, µM (titrated, usually from 114 µM), actives largely listed as inhibitors | O75164; note: nearly all actives have a fitted effect of over 50% in size
Target sequence (O75164 whole entry, looked up, the tested form may be a part): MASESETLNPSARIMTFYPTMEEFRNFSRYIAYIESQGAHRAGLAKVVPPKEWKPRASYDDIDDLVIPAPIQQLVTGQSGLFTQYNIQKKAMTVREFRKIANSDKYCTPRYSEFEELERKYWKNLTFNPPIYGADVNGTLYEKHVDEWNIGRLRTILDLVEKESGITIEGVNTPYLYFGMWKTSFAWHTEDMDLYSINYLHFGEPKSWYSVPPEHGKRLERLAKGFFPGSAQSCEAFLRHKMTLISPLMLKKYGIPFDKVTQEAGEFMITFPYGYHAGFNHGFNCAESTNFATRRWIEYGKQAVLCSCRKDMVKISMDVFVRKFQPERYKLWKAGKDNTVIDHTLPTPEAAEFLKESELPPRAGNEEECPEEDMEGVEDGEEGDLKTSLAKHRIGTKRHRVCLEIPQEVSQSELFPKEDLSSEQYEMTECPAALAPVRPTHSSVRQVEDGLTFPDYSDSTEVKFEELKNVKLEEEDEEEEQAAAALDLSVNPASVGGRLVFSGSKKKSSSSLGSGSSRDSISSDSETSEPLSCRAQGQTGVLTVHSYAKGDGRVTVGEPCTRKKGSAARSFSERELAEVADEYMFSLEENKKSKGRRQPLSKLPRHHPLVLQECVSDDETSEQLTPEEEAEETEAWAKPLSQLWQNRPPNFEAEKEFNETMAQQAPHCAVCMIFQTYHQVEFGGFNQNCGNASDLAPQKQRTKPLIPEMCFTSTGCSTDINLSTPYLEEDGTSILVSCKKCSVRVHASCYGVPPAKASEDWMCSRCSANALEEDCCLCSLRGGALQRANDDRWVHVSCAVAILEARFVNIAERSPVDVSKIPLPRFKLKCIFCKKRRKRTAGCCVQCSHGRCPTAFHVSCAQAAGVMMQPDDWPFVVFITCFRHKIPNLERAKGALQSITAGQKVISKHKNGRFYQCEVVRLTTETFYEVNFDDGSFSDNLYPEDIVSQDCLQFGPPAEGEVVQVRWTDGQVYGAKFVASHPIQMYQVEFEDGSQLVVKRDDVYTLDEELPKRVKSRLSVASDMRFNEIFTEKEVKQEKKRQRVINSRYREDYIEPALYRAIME
G9a inh: blocks human histone lysine methyltransferase G9a; Q96KQ7; G9a H3K9 monomethylation, AlphaScreen, 2 h; Potency, µM (top dose mostly 102 µM), hits mostly inhibitors; actives 8.8% (n = 350,000); note: nearly all actives have a fitted effect of over 75% in size
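G9a (20 nM) was preincubated 15 min with compound, then reacted 2 h at room temperature with 500 nM biotin-H3K9 peptide and 20 µM SAM. Monomethyl-H3K9 detected by AlphaScreen using anti-H3K9me1 antibody.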
BAZ2B block: BAZ2B (human) inhibition. AlphaScreen BAZ2B-H3K14Ac peptide displacement. actives 4.4% (n = 360,000). Potency, µM (series often up to 114 µM), hits mostly inhibitors; note: nearly all actives have a fitted effect of over 60% in size
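Multi-concentration screen (max 110 uM) measuring displacement of acetylated histone H3 peptide from BAZ2B by AlphaScreen, using 50 nM protein, 50 nM peptide and 10 ug/mL streptavidin donor plus Ni-chelate acceptor beads.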
ALOX12 inh: inhibitors of human 12S-lipoxygenase ALOX12 | Potency, µM (top dose mostly 108 µM), hits mostly inhibitors | actives 1.1% (n = 580,000) | purified 12hLO, xylenol orange hydroperoxide absorbance | P18054
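Purified human 12hLO (150 nM final) in 25 mM Hepes, 0.01% Triton X-100, pH 7.0 was preincubated 15 min at room temperature with compound. Then 40 uM arachidonic acid was added, 30 min. Hydroperoxide was read by Fe-XO absorbance ratio 573/405 nm.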
Hits are given with their value; i = inactive; ? = inconclusive; nt = no result shown; [ ] = dose if it differs, or a comment. Calls come from the whole dose curve; as a rule, active = well fitted curve in the direction sought with a large enough effect; inconclusive = small, poorly fitted or top-dose-only effect, or another doubt; inactive = no such curve, though single readings can be large; an effect the other way counts as inactive or inconclusive.

SMILES	Sfp PPTase inh	HP1b chromo inh	JMJD2A Tudor inh	G9a inh	BAZ2B block	ALOX12 inh
N#C/C(=C/c1ccc(Br)o1)C(N)=S	35.5µM	nt	nt	31.6µM	?	nt
Cc1ccc(-c2nc(CS(=O)CC(=O)N3CCN(c4ccccc4)CC3)c(C)o2)cc1 (stereo unspecified)	i	i	i	?	?	?
OC(C#CC(O)(c1ccccc1)c1ccccc1)c1ccc(F)cc1 (stereo unspecified)	nt	nt	nt	nt	nt	i
C=CCOC(=O)C1=C(C)NC(SCC(=O)NC(=O)OCC)=C(C#N)C1c1cccnc1 (stereo unspecified)	?	i	i	50.1µM	i	i
CCOc1cc(N2CCOCC2)c(OCC)cc1NC(=O)COc1cccc(CC)c1	nt	i	?	?	?	i
Cc1cnc(C2CCOCC2)n1C1CCCN(C(=O)CCc2c[nH]c3ccccc23)C1 (stereo unspecified)	nt	nt	nt	nt	nt	i
Cn1c(=O)c2c(nc(NCc3ccco3)n2Cc2ccc(Br)cc2)n(C)c1=O	nt	nt	nt	nt	nt	i
CC(=O)c1cc(-c2ccccc2)n(CCC(=O)NC2CCCC2)c1C	i	i	i	i	50µM	i
O=C(Nc1cccc(C(F)(F)F)c1)C1C2C3CCC(C3)C12 (stereo unspecified)	nt	nt	nt	nt	nt	i
COc1ccccc1OCc1n[nH]c(=S)n1Cc1ccccc1	i	i	32µM	13µM	i	i
O=C(Nc1ccc(F)c(Cl)c1)N1Cc2cccn2-c2ccccc21	nt	nt	nt	nt	nt	i
Cc1ccc(C(=O)NC(=S)Nc2ccc(NC(=O)c3cccc(Cl)c3)cc2)cc1	i	i	?	i	i	i
O=C1NC(=NC2CCCC2)C2(CCN(Cc3ccsc3)CC2)N1c1cc(F)cc(F)c1	nt	nt	nt	nt	nt	i[6.33 µM]
CCCOc1ccc(OCCOCCN2CCc3ccccc3C2)cc1	?	?	3.5µM	10µM	50µM	?
Cc1cccc(OCC2(CNCc3cnn(C)c3)C[C@@H](O)[C@@H](O)C2)n1 (stereo partly specified)	nt	nt	nt	nt	nt	28.2µM
CC(=O)c1sc2nc(CSc3nncn3C)[nH]c(=O)c2c1C	i	i	i	i	i	i
Cc1nc(Cl)cc(N/N=C/c2ccc(O)cc2O)n1	i	i	?	?	35.5µM	i
O=C(Nc1nnc(C2CC2)s1)c1ccc(Cl)c(S(=O)(=O)N2CCc3ccccc32)c1	nt	nt	nt	nt	nt	i
COc1ccc(S(=O)(=O)N2CCCCCC2)cc1C(=O)N1CCCCC1	i	i	i	?	?	i
COCCNC(=S)N/N=C(\C)c1ccc(O)cc1	i	i	i	i	i	i
CNC(=O)[C@@]1(C)C=C[C@@H](Cc2ccccc2)N1C(C)=O	i	nt	nt	nt	nt	nt
NN1C(=O)/C(=C\c2ccco2)SC1=S	3.16µM	i	?	25.1µM	44.7µM	?
CCN(Cc1c(C#N)c2ccccc2n1C)c1ccccc1	nt	nt	nt	nt	nt	i
CCC(C)(C)n1nnnc1C(c1ccc(OC)c(OC)c1)N1CCN(c2ccc(F)cc2)CC1 (stereo unspecified)	?	i	?	22.4µM	i	?
Cc1cc2c(c(=O)o1)C(c1ccc([N+](=O)[O-])o1)C(C#N)=C(N)O2 (stereo unspecified)	?	i	i	?	?	?
SMILES	Sfp PPTase inh	HP1b chromo inh	JMJD2A Tudor inh	G9a inh	BAZ2B block	ALOX12 inh
C#CCOCCOCCOCCNc1nc(N2CCN(C(=O)[C@H]([C@@H](C)CC)n3cc([C@@H](N)Cc4ccc(O)cc4)nn3)CC2)nc(N2CCN(C(=O)[C@H](Cc3cc4ccccc4[nH]3)n3cc([C@@H](N)CC(C)C)nn3)CC2)n1	nt	i	39.8µM	i[2.33 µM]	56.2µM	nt
CCOc1ccc(/C=N/O)cc1	i	i	i	i[12.7 µM]	i	i
COc1cc(C2=N/C(=C\c3ccccc3)C(=O)O2)cc(OC)c1OC	i	nt	nt	nt	nt	i
COc1ccc(N2CCN(C(=O)c3cccc(S(=O)(=O)N4CCc5ccccc54)c3)CC2)cc1	nt	?	39.8µM	nt	nt	i
COCCN(C(=S)Nc1c(C)cccc1C)C(C)c1cccnc1 (stereo unspecified)	i	i	i	i	i	i
COc1ccc(-c2nc(C)c(C(C)=O)n2O)cc1[N+](=O)[O-]	i	i	i	56.2µM	i	i
COc1cc(NC(=O)c2cc3sccc3n2C)cc(OC)c1	50.1µM	i	i	?	?	?
COc1cc2cccc(OC)c(=O)c2c(O)c1OC	i	i	i	?	i	i
O[C@@H]1C[C@@H](c2nc(-c3ccccc3)no2)N(Cc2ncc[nH]2)C1	nt	nt	nt	nt	nt	i
Cc1cccc(OCC(=O)Nc2ccc(N3CCN(C(=O)c4ccco4)CC3)cc2)c1	i	i	i	79µM	i	i
O=C(N/N=C\c1ccc(-c2ccccc2[N+](=O)[O-])o1)C1COc2ccccc2O1 (stereo unspecified)	i	i	?	28µM	?	i
CC(C)CC(=O)N1CCN(Cc2ccc(Br)cc2)CC1	i	?	20µM	32µM	i	?
Cc1ccc(-c2nnn(CC(=O)N(Cc3ccco3)C(C(=O)NC(C)(C)C)c3cccs3)n2)o1 (stereo unspecified)	?	i	i	13µM	?	i
COc1cccc(/C=C(\CC(=O)O)c2nc3ccccc3s2)c1	i	i	i	i	nt	i
O=C(Nc1ccc(-c2nccs2)cc1)C1CCCN1C(=O)c1cccs1 (stereo unspecified)	nt	nt	nt	nt	nt	i
COc1cccc(Oc2ccc(OC)cc2C(=O)O)c1	i	i	25µM	nt	i	?
Cc1nn(Cc2ccc(F)cc2)c(C)c1NC(=O)c1cc(-c2ccco2)on1	i	i	i	56µM	i	i
COc1cc(N)ccc1NC(=O)c1cccs1	i	i	i	8.91µM	i	?
O=C(NCn1ccc(=O)[nH]c1=S)c1ccccc1	i	i	i	56.2µM	i	i
c1ccc(Nc2cc3c(cn2)CN(Cc2c[nH]c4ccccc24)CCN3)cc1	nt	nt	nt	nt	nt	i
Cc1ccc(-c2n[nH]c(=S)n2/N=C/c2ccc(C)s2)cc1	i	i	?	i[0.501 µM]	i	16µM
Cc1nc(N(C)C)ncc1C(=O)N1CCN(c2ccccc2C#N)CC1	nt	nt	nt	nt	nt	i
CCOC(=O)N1CCN(C(=O)CSc2nc(-c3cccc(C)c3)ns2)CC1	35µM	i	32µM	32µM	i	?
Cc1ccc(NCC(=O)c2ccc([N+](=O)[O-])cc2)cc1	20µM	?	?	8.9µM	?	nt
COC(=O)CSC1=NS(=O)(=O)c2ccccc21	3.5µM	i	16µM	1.4µM	i	nt
SMILES	Sfp PPTase inh	HP1b chromo inh	JMJD2A Tudor inh	G9a inh	BAZ2B block	ALOX12 inh
COc1cc(NC(=O)c2cc(OC)c(OC)c(OC)c2)ccc1NC(=O)c1cccs1	i	i	i	i	i	i
O=C(NC1CC1)c1cnn2ncccc12	nt	nt	nt	nt	nt	i
Cc1cccn2c(=O)c3cc(C#N)c(=N)n(CCN4CCOCC4)c3nc12	i	i	i[11.4 µM]	i	50µM	nt
CC(Sc1nc2ccccc2[nH]1)C(=O)NC1(C#N)CCCCC1 (stereo unspecified)	nt	nt	nt	nt	nt	i
Cc1sc2nc(CSCC(=O)Nc3ccc(C(F)(F)F)cc3)[nH]c(=O)c2c1C	nt	i	i	i[2.33 µM]	i	i
Cc1ccc(-c2cc(C(=O)N3CCN(CC(=O)N4CCOCC4)CC3)c3ccccc3n2)cc1	nt	nt	nt	nt	nt	i
